Experimental data as given in PubChem BioAssay (NCI).
This is part of a sample that, as a whole, favours compounds with a hit. Of some 83,000 tested, about 20% had one in any assay.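 96-well plates, one dose, 48 hours. Percent growth reported; active if below 10.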 Unmarked numbers belong to inactive results. Calls of active or inactive are those of the source.

Columns and labels:
Test in all cases: NCI-60 one-dose screen, 48 h (100 = growth as untreated, 0 = no growth, -100 = all killed)
Details in all cases: 10 µM unless noted
NCI-H23 lung = system: NCI-H23 lung
NCI-H226 lung = system: NCI-H226 lung
NCI-H322M lung = system: NCI-H322M lung
HOP-62 NSCLC = system: HOP-62 NSCLC
NCI-H460 lung = system: NCI-H460 lung
HOP-92 NSCLC = system: HOP-92 NSCLC
NCI-H522 lung = system: NCI-H522 lung
786-0 renal = system: 786-0 renal
COLO 205 colon = system: COLO 205 colon
DU-145 prostate = system: DU-145 prostate
K-562 leukemia = system: K-562 leukemia
MALME-3M melanoma = system: MALME-3M melanoma
MDA-MB-231 breast = system: MDA-MB-231 breast
RXF 393 renal = system: RXF 393 renal
SF-268 CNS = system: SF-268 CNS
SF-539 CNS = system: SF-539 CNS
UACC-257 melanoma = system: UACC-257 melanoma
M14 melanoma = system: M14 melanoma
A549/ATCC NSCLC = system: A549/ATCC NSCLC
SF-295 CNS = system: SF-295 CNS

| Structure (SMILES) | growth (NCI-H23 lung) | growth (NCI-H226 lung) | growth (NCI-H322M lung) | growth (HOP-62 NSCLC) | growth (NCI-H460 lung) | growth (HOP-92 NSCLC) | growth (NCI-H522 lung) [%] | growth (786-0 renal) | growth (COLO 205 colon) | growth (DU-145 prostate) | growth (K-562 leukemia) | growth (MALME-3M melanoma) | growth (MDA-MB-231 breast) | growth (RXF 393 renal) | growth (SF-268 CNS) | growth (SF-539 CNS) | growth (UACC-257 melanoma) | growth (M14 melanoma) | growth (A549/ATCC NSCLC) | growth (SF-295 CNS) |
| --- | --- | --- | --- | --- | --- | --- | --- | --- | --- | --- | --- | --- | --- | --- | --- | --- | --- | --- | --- | --- |
| OCC12CCCC(CO)(COC1)C2O (stereo not drawn) | 97% | 99.8% | 115% | 106% | 100% | 30.9% | 111 | 112% | 107% | 127% | 120% | 114% | 94.3% | 121% | 113% | 105% | 100% | 97.6% | – | – |
| N#C/C(=C\c1ccc(-c2cccc(C(F)(F)F)c2)o1)c1nc(-c2ccco2)cs1 | 91.8% | 84.1% | 89.2% | 105% | 94.4% | 86.9% | – | 102% | 118% | 105% | 92.3% | 93.8% | 78.9% | 107% | 99.8% | 91.4% | 105% | 97.8% | 104% | 94.2% |
| c1cnc2[nH]cc(-c3csc(-c4cn(CCCN5CCCCC5)c5ccccc45)n3)c2c1 | 79.7% | 77% | 83.8% | 54.6% | 10.1% | 35.1% | – | 56.3% | -74% (active) | 67% | -45.4% (active) | -55% (active) | 45% | 52.3% | 58.9% | -48.5% (active) | 92% | -77.8% (active) | 58.3% | 88.8% |
| COC(=O)[C@]12CC[C@@H](C)[C@H](C)[C@@H]1C1=CC[C@@H]3[C@@]4(C)C[C@@H](O)[C@H](O)[C@@](C)(CO)C4=CC[C@@]3(C)[C@]1(C)CC2 | -57.8% (active) | -47.4% (active) | -84.7% (active) | -61% (active) | -63.4% (active) | -77.6% (active) | – | -74.1% (active) | -76.7% (active) | -41.4% (active) | -22.8% (active) | -74.8% (active) | -63.7% (active) | -88.3% (active) | -49.2% (active) | -89.9% (active) | – | -68.1% (active) | -14.1% (active) | -83.3% (active) |
| Cc1cc(N2CCCCC2)nc(N(CCCNc2ccnc3cc(Cl)ccc23)Cc2ccco2)n1 | 21.4% | 57.1% | 19.6% | 8.53% (active) | 10.7% | -6.02% (active) | – | 24.2% | -35.3% (active) | 39% | 3.78% (active) | -5.59% (active) | 21.8% | 19.6% | 44% | -36.5% (active) | 49.4% | -74.4% (active) | – | 20.3% |
| Cn1c2c(Cl)c(Cl)ccc2c2c(C#N)c[nH]c(=O)c21 | 91% | 94.5% | 129% | 94.1% | 96.2% | 78.6% | – | 97.4% | 115% | 109% | 106% | 140% | 98.5% | 97.2% | 99% | 84.6% | 98.1% | 105% | 93.3% | 97.8% |
| O=S(=O)(NCCNc1cc(-c2cn(-c3ccccc3)nc2-c2cccc(O)c2)ccn1)c1ccccc1 | 57.4% | 67.1% | 82% | 77.7% | 49.1% | 49.4% | – | 55.3% | 18.3% | 76.2% | 9.58% (active) | 76.4% | 28% | 66.3% | 69.7% | 70% | – | 53.9% | 45.5% | 43.2% |
| Cc1ccsc1-c1ccc2c(c1)COC2(CCCN(C)C)c1ccc(F)cc1 (stereo not drawn) | 70.6% | 93% | 68.5% | 69.4% | 10.3% | 41.6% | – | 63.8% | -43.9% (active) | 60% | 1.22% (active) | -14% (active) | 51.1% | 28.2% | 65.2% | 67% | -10.5% (active) | -57.5% (active) | 45.9% | 57.1% |
| CN(C)c1ccc(N=C2C=CC(=O)C=C2)cc1 | 84.5% | 95.1% | 75% | 107% | 97.1% | 77.5% | – | 98.4% | 36.3% | 112% | 64.2% | 85.8% | 46.4% | – | 101% | 65% | 119% | 95.6% | 102% | 95.1% |
| CC(C)(C)n1cc(-c2ccnc(NCCCNS(=O)(=O)c3ccc(Cl)cc3)c2)c(-c2cccc(F)c2)n1 | 70.9% | 80.9% | 98.5% | 93% | 59.4% | 73.6% | – | 71.4% | 43.4% | 87% | 24.8% | 73.8% | 81.6% | 72% | 86.6% | 75% | 93.1% | 77.7% | 61.9% | 68.2% |
| CC(C)=CCC/C(C)=C/CC/C(C)=C/CC/C(C)=C/CSC[C@H](NC(=O)CCCCCN1CCN(C)CC1)C(=O)NC1CCCCC1 | 73% | 95.8% | 89.8% | 85.6% | -7.73% (active) | 76.4% | – | 83.7% | 8.86% (active) | 64.3% | -27.2% (active) | 71.2% | -81.3% (active) | 75.1% | 84.8% | 85.7% | 105% | 35.1% | 71.7% | – |
| C=C(C)[C@@H]1CC[C@]2(C(=O)OC)CC[C@]3(C)[C@H](CC[C@@H]4[C@@](C)(CC/C(N)=N/O)[C@H](C(=C)C)CC[C@]43C)[C@@H]12 | 107% | 97.2% | 105% | 103% | 99.5% | 102% | – | 94.7% | 107% | 104% | 86.3% | 98.2% | 104% | 112% | 96.6% | 97.5% | 103% | 99.1% | 91.8% | 96.4% |
| C#CCC(C)(O)/C=C/C1=C(C)CCCC1(C)C (stereo not drawn) | 94.5% | 85.4% | 99.4% | 96.9% | 103% | 84% | – | 92.6% | 113% | 103% | – | 90% | 99.3% | 100% | 95.6% | 102% | 76.4% | 89.4% | 69.8% | 95.4% |
| O=C(NO)c1ccc(Cn2c(=O)n(-c3ccccc3)c(=O)c3ccccc32)cc1 | -38.7% (active) | 41.3% | 38.8% | 29.3% | 39% | 48.4% | – | 71% | -62.4% (active) | 21.9% | 3.42% (active) | – | 55.1% | -13.1% (active) | 43.9% | -8.95% (active) | – | 2.72% (active) | 37.7% | 13.6% |
| Cc1nc([P+](c2ccccc2)(c2ccccc2)c2ccccc2)c(Sc2sc(-c3ccccc3)nc2[P+](c2ccccc2)(c2ccccc2)c2ccccc2)o1 | 3.75% (active) | 47.6% | 28.2% | 9.57% (active) | 3.38% (active) | -18.9% (active) | – | 20.2% | -43.4% (active) | 19.7% | 9.67% (active) | 6.38% (active) | 14.2% | 26.7% | 18.2% | 22.3% | 8.5% (active) | 15.5% | – | 1.87% (active) |
| Cc1cc(Nc2ccc(F)cc2)nc(N2CCN(c3ccnc4cc(Cl)ccc34)CC2)n1 | 28.9% | 57.5% | 46.8% | 59.8% | 11.6% | -7.85% (active) | – | 23.5% | -68% (active) | 35% | 6.26% (active) | 12.7% | 37.9% | 38.9% | 36.2% | 14% | 38.3% | 12.9% | 29.8% | – |
